Only some compounds are listed: those with a hit (about 8.2% of all), similar ones and a draw of the others.
KB-V1 MDR tox: KB-V1 MDR subline cytotoxicity | KB-V1 MDR cells viability, CellTiter-Glo, 72 h | Potency, µM (highest dose often 46.1 µM), hits mostly cytotoxic | 400,000 tested, 3.4% active; further: nearly all actives have a fitted effect of over 60% in size
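Compound-treated KB-V1 multidrug-resistant cells, 72 h, 37 degrees C; viability by CellTiter-Glo. Fitted qHTS curves give the values.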
MCF10A rereplic: induces DNA re-replication in MCF 10a normal breast cells; MCF 10A DNA re-replication, Hoechst nuclear intensity, 48 h; Potency, µM (top dose mostly 46.1 µM), hits mostly activators; 350,000 tested, 2.9% active; AID 624296; further: nearly all actives have a fitted effect of over 50% in size
ELG1 repair inh: ELG1-dependent DNA repair inhibition. HEK293T ELG1-luciferase reporter, luminescence, 16 h; DNA damage induced by 5-fluorouridine. Potency, µM (top dose mostly 46.1 µM), hits mostly inhibitors. 330,000 tested, 2.3% active; further: nearly all actives have a fitted effect of over 55% in size
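HEK293T cells expressing luciferase-tagged ELG1 (2,000/well) received 5-Fluorouridine plus compound or DMSO for 16 hr at 37 °C. Luciferase was read by ONE-Glo luminescence after 30 min at room temperature.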
SW480 rerep: inducers of DNA re-replication in SW480 colon cancer cells; SW480 DNA re-replication, Hoechst DNA content imaging, 48 h; Potency, µM (titrated, usually from 46.1 µM), actives largely listed as activators; 340,000 tested, 1.8% active; AID 624297; further: nearly all actives have a fitted effect of over 55% in size
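250 cells/well; 23 nL cpd via pin tool; 48 hr, 37 C, 5% CO2; Hoechst 40 min; imager read of total nuclear intensity, ex 405/em 500-530 nm.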
KB-3-1 cytotox: kills parental KB-3-1 adenocarcinoma cells; 400,000 tested, 1.4% active; Potency, µM (doses to about 46.1 µM), actives largely listed as cytotoxic; KB-3-1 viability, CellTiter-Glo ATP luminescence, 72 h; further: nearly all actives have a fitted effect of over 60% in size
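Luminescent ATP read-out (CellTiter-Glo) measures survival of drug-naive KB-3-1 cells after 72 h compound exposure at 37 °C. Titration series was screened from lowest to highest concentration, with DMSO vehicle plates as background controls.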
Numbers stand for hits; – = inactive; ? = inconclusive; · = no result shown; [ ] = dose if it differs, or a comment. The call rests on the fitted dose curve; in most records, active means well fitted curve in the direction sought with a large enough effect; inconclusive means small, poorly fitted or top-dose-only effect, or another doubt; inactive means no such curve, though single readings can be large; an effect the other way counts as inactive or inconclusive.

SMILES	KB-V1 MDR tox	MCF10A rereplic	ELG1 repair inh	SW480 rerep	KB-3-1 cytotox
COc1ccc(-c2ccc(-c3noc(-c4ccccc4OC)n3)c(OC)n2)cc1	–	?	–	?	–
CC1(C)CC(=O)C2=C(C1)NC(Nc1nc3ccccc3o1)=NC2c1cccc(F)c1 (centres undefined)	–	·	·	·	–
CCc1ccc(NC(=O)CCC(=O)c2ccccc2)cc1	–	?	–	–	–
Cc1nn(Cc2ccc(Cl)c(Cl)c2)c(C)c1NC(=O)c1cc(-c2ccc3c(c2)OCO3)on1	–	5.8µM	?	16µM	?
O=C(NCCc1c[nH]c2ccccc12)C(=O)NCC1OCCN1S(=O)(=O)c1ccc(Cl)cc1 (centres undefined)	?	?	13µM	–	–
COc1ccc(-n2c(C)cc(C(=O)CN3CCC(C)CC3)c2C)cc1	–	0.58µM	–	–	–
CCc1nc2ccc(C(=O)NCc3ccc4c(c3)OCO4)cn2c1N(C)Cc1cccs1	–	·	·	·	–
Cc1ccc(-c2nc3ncccc3o2)cc1NC(=O)c1ccc(-c2cccc(Cl)c2C)o1	–	·	·	·	–
CC1=C(c2ccc(NN=C(C#N)C#N)cc2)NNC(=O)C1	·	–	·	?	·
Cc1cc(C(=O)N2CCCC(N3CCN(c4cccc(C(F)(F)F)c4)CC3)C2)c(C)o1 (centres undefined)	–	?	–	18µM	–
CCOc1cc(S(=O)(=O)NCCc2c(C)[nH]c3ccc(C)cc23)ccc1F	–	·	·	·	–
CCN(CC)CCN1C(=O)C2C(C(=O)Nc3cccc(SC)c3)C3C=CC2(O3)C1C(=O)NC1CCCC(C)C1C (centres undefined)	?	–	–	18µM	–
COC(=O)[C@@]12CCCCN1[C@H](c1ccc(-c3ccc(F)cc3)c(OC)c1)[C@H]1C(=O)N(C)C(=O)[C@H]12	?	–	13µM	–	?
Cc1cc2c(cc1C)C(c1cccc(F)c1)CC(=O)N2 (centres undefined)	?	–	–	?	?
CCOC(=O)C(=O)NNc1ccccc1C	–	?	–	–	–
Cc1cccc(-n2cnc3c(c2=O)c2nc4ccccc4nc2n3Cc2ccco2)c1	–	?	18µM	–	?
O=C1NC2c3c(I)sc(I)c3C(=O)C2O1 (centres undefined)	–	13µM	·	16.4µM	?
Cc1ccc(NC(=O)CSCC(=O)N(C)Cc2ccc(Cl)c(Cl)c2)cc1	18µM	–	–	–	–
Clc1ccccc1-c1nc(Nc2ccccc2)nc2ccc(Br)cc12	–	·	·	·	–
COc1ccccc1/C=C/C(=O)Nc1ccc2c(c1)CCC2	–	–	?	–	–
CCOC(=O)C1C(=O)CC(=O)C(C(=O)OCC)C1c1ccc(O)cc1 (centres undefined)	–	·	·	·	–
Cc1cc(-c2ccc(C(C)C)c(S(=O)(=O)N3CCN(c4ccccn4)CC3)c2)on1	?	4.1µM	16µM	?	?
Cc1cc2nn(-c3ccc(F)cc3)nc2cc1NC(=O)c1cccc2ccccc12	–	·	·	·	–
Cc1cc(-c2csc3nc[nH]c(=S)c23)cc(C)c1C	?	?	–	?	?
Nc1nc2[nH]cc(CCc3ccc(C(=O)N[C@@H](CCC(=O)O)C(=O)O)cc3)c2c(=O)[nH]1	–	·	·	·	–
SMILES	KB-V1 MDR tox	MCF10A rereplic	ELG1 repair inh	SW480 rerep	KB-3-1 cytotox
COc1ccccc1CNC(=S)Nc1ccc(F)cc1	–	–	–	–	–
O=C(c1ccc(S(=O)(=O)c2cccc(Cl)c2)c([N+](=O)[O-])c1)N1CCN(Cc2ccccc2)CC1	?	20.6µM	?	?	?
COc1cc(NC(=O)c2cc(-c3ccccc3Cl)on2)cc(OC)c1OC	?	20.6µM	9.2µM	?	6.51µM
O=C(CCN1CCC(c2ccccc2)C1)c1ccc2c(c1)OCCO2 (centres undefined)	–	13.3µM	–	?	–
Cc1cccc(Nc2nnc(SCC(=O)NC(=O)Nc3ccc4c(c3)OCCO4)s2)c1	?	23µM	?	?	?
COc1ccc(C(C)C)cc1-c1cccc2nncn12	–	·	·	·	–
COc1ccc(/C=N/Nc2cn[nH]c(=O)c2Cl)cc1	?	?	?	–	7.31µM
CCN1CCN(S(=O)(=O)c2ccc(Cl)c(C(=O)Oc3ccc(CC(=O)OC)cc3)c2)CC1	–	–	·	–	–
Cc1c(C(=O)N2CCc3ccccc3C2)sc2nc(-c3ccccc3)cn12	–	?	21µM	–	–
CCOC(=O)c1c2c(c(=S)n(-c3ccccc3)c1N)CCC2	21µM	?	?	?	–
COc1ccc(Cl)cc1NC(=O)CN(C)C(=O)c1cccc(S(=O)(=O)N2CCN(C)CC2)c1	21µM	–	–	–	–
COC(=O)c1ccccc1C(=O)c1c(C)cc(C)cc1C	–	·	·	·	·
CC(NNC(=S)N1CCN(c2ccccn2)CC1)c1nccc2ccccc12 (centres undefined)	0.461µM	?	·	?	?
Cc1cc2nc(N=C(N)N)nc(C)c2cc1C	–	?	?	18µM	–
COc1cc2nc(N(CCCN(C)C)C(=O)c3ccc(S(=O)(=O)N4CCc5ccccc54)cc3)sc2cc1OC	–	–	?	?	–
CCN(CC)S(=O)(=O)c1cccc(C(=O)N/N=C(\C)c2ccc(O)cc2O)c1	?	3.7µM	?	1.8µM	–
O=C(Nc1nnc([C@H]2C[C@H](O)[C@@H](CO)O2)s1)c1cccc(OC(F)(F)F)c1	–	·	·	·	–
CCc1cc(-c2nnn(CCC3COCCO3)c2CC)ccc1-c1cn(Cc2ccccc2)nn1 (centres undefined)	1.8µM	·	·	·	?
O=C(O)c1cccc(N/N=C/c2cc(Br)cc(Br)c2O)c1	–	–	?	·	–
CCOC(=O)c1[nH]c(Cc2[nH]c(C(=O)OCC)c(C)c2CCC(=O)OC)c(CCC(=O)OC)c1C	–	–	18.4µM	–	–
S=C(NCc1ccncc1)Nc1ccc(Cl)cc1Cl	–	–	16µM	–	–
COc1ccc(OC)c(Nc2nc(C3CC3)nc3c2nnn3Cc2ccccc2)c1	2.06µM	–	–	–	–
C=CCSc1nccc(-c2nn(-c3ccc(C)cc3)ccc2=O)n1	3.7µM	8.2µM	7.3µM	?	6.5µM
COc1ccc(Nc2nc(-c3ccccc3F)nc3ccccc23)cc1OC	–	–	23µM	–	–
COc1cc(/C=C(\CC(=O)O)c2nc3ccccc3s2)ccc1OCC(=O)Nc1ccccc1F	–	?	·	–	–
SMILES	KB-V1 MDR tox	MCF10A rereplic	ELG1 repair inh	SW480 rerep	KB-3-1 cytotox
COc1cccc2c1C(=O)c1c(O)c3c(c(O)c1C2=O)C[C@@](O)(C(=O)CO)C[C@@H]3O[C@H]1C[C@H](N)[C@@H](O)[C@H](C)O1	·	–	·	–	?
O=C(NCC[C@@H]1CC[C@@H](NS(=O)(=O)c2ccccc2)[C@@H](CO)O1)c1cc(Cl)cc(Cl)c1	?	·	·	·	–
Cn1nc(C(C)(C)C)cc1C(=O)N1CCCC(c2cc(C(=O)Nc3ccccc3Cl)no2)C1 (centres undefined)	?	·	·	·	–
O=C(Nc1cccc(NC(=O)c2ccco2)c1)c1cccc(Br)c1	?	–	–	–	–
CN(C)c1nc(NC(C)(C)C)nc(SCC(=O)Nc2ccccc2)n1	8.2µM	–	?	–	–
COc1ccc(/C=N/NC(=O)c2nnn(-c3nonc3N)c2-c2cccs2)c(OC)c1	?	–	–	–	–
CN(C)S(=O)(=O)c1cccc2c1C(=O)c1ccccc1C2=O	–	–	–	20.6µM	–
Cc1nc(NCCc2ccccc2)c2oc3ccccc3c2n1	23µM	–[0.0737 µM]	?	–	?

Screens as filed in PubChem.
